In PubChem BioAssay (NCI):
The panel holds about 79,000 compounds, 15% with a hit somewhere; the sample as a whole holds those more often. The source made the active and inactive calls. Rule as the data show it: active = growth inhibition above about 70%; inactive = the rest.

What was measured:
[1] = NCI Yeast Anticancer Drug Screen. Data for the rad50 strain (AID 155);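 also: 0% = growth of vehicle-only cultures of the same strain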; details: S. cerevisiae rad50 strain growth inhibition, active compounds read high
Summary of the method: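 DNA repair mutant yeast, compound exposure, growth read-out; inhibition is taken relative to vehicle.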

[2] = NCI Yeast Anticancer Drug Screen. Data for the mec2-1 strain (AID 157); details: S. cerevisiae mec2-1 strain, active compounds read high
Summary of the method: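 Yeast mec2-1 mutant treated with compound. Readout: growth inhibition vs vehicle controls.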

[3] = NCI Yeast Anticancer Drug Screen. Data for the sgs1 mgt1 strain (AID 161);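 also: 0% = growth of cultures given vehicle only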; details: S. cerevisiae sgs1 mgt1 strain, active compounds read high
Summary of the method: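 Test agents were incubated with a DNA-repair-mutant yeast strain. Growth was then read and compared against vehicle-treated controls.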

[4] = NCI Yeast Anticancer Drug Screen. Data for the cln2 rad14 strain (AID 165);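 also: 0% = growth equal to vehicle treated cultures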; details: S. cerevisiae cln2 rad14 strain, active compounds read high
Summary of the method: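 cln2 rad14 yeast strain; compound exposure; growth inhibition read vs vehicle controls.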

[5] = NCI Yeast Anticancer Drug Screen. Data for the bub3 strain (AID 167); details: S. cerevisiae bub3 mutant strain, active compounds read high
Summary of the method: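 In this screen, a yeast mutant lacking normal mitotic checkpoint function is challenged with compound. Relative growth versus vehicle gives the inhibition value.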

[6] = NCI Yeast Anticancer Drug Screen. Data for the mlh1 rad18 strain (AID 175); details: S. cerevisiae mlh1 rad18 strain growth inhibition, active compounds read high
Summary of the method: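 Yeast w/ defined DNA-repair lesions; compound exposure; growth vs vehicle controls → % inhibition.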

[7] = at 5.0 µM (retest, dose inferred, filed as 0.5)
[8] = at 50.0 µM (retest, dose inferred, filed as 5.0)

Measured: growth inhibition

c1ccc(B2OC(c3ccccc3)C(c3ccccc3)O2)cc1 (configuration not stated)
inactive: [1]; [7] -19% | [1]; [8] -12% | [1]; at 50.0 µM 3.35% | [2]; [7] -18% | [2]; [8] -21% | [2]; at 50.0 µM -0.45% | [3]; [7] -7% | [3]; [8] -9% | [3]; at 50.0 µM 10.8% | [4]; [7] 24% | [4]; [8] 7% | [4]; at 50.0 µM 5.85% | [5]; [7] -4% | [5]; [8] -3% | [5]; at 50.0 µM 11.2% | [6]; [7] -13% | [6]; [8] 9% | [6]; at 50.0 µM 8.85%

Oc1cccc2c(Br)ccnc12
active: [1]; [8] 100% | [1]; at 50.0 µM 87% | [2]; [8] 99% | [2]; at 50.0 µM 92% | [3]; [8] 99% | [3]; at 50.0 µM 85% | [4]; [8] 99% | [4]; at 50.0 µM 87.8% | [5]; [8] 99% | [5]; at 50.0 µM 87.2% | [6]; [8] 99% | [6]; at 50.0 µM 81.8%
inactive: [1]; [7] -5% | [2]; [7] -21% | [3]; [7] -33% | [4]; [7] -5% | [5]; [7] -29% | [6]; [7] 15%

NC(N)=Nc1ccc(C(=O)Oc2c(Cl)cc([N+](=O)[O-])cc2Cl)cc1
active: [3]; at 50.0 µM 71.1%
inactive: [1]; [7] -30% | [1]; [8] 46% | [1]; at 50.0 µM 48% | [2]; [7] -6% | [2]; [8] 28% | [2]; at 50.0 µM 30.2% | [3]; [7] 4% | [3]; [8] 65% | [4]; [7] -9% | [4]; [8] 32% | [4]; at 50.0 µM 21.9% | [5]; [7] -6% | [5]; [8] 40% | [5]; at 50.0 µM 25.9% | [6]; [7] 12% | [6]; [8] 56% | [6]; at 50.0 µM 32.9%

O=C(CC(=O)c1ccccc1)CC(=O)c1ccccc1Br
inactive: [1]; [7] 1% | [2]; [7] -1% | [3]; [7] -17% | [3]; at 50.0 µM 6.6% | [4]; [7] -3% | [5]; [7] -1% | [5]; at 50.0 µM 68.7% | [6]; [7] 1%
active: [1]; [8] 94% | [1]; at 50.0 µM 71.1% | [2]; [8] 93% | [2]; at 50.0 µM 93.5% | [3]; [8] 93% | [4]; [8] 75% | [4]; at 50.0 µM 85.5% | [5]; [8] 96% | [6]; [8] 96% | [6]; at 50.0 µM 96.5%

O=C1OC2(c3ccccc31)c1cc(I)c(O)c(I)c1Oc1c2cc(I)c(O)c1I
inactive: [1]; [7] 32% | [2]; [7] 61% | [3]; [7] 21% | [3]; [8] 56% | [4]; [7] 15% | [5]; [7] 15% | [6]; [7] 62%
active: [1]; [8] 99% | [1]; at 50.0 µM 98.5% | [2]; [8] 99% | [2]; at 50.0 µM 99.3% | [3]; at 50.0 µM 99.6% | [4]; [8] 98% | [4]; at 50.0 µM 98.8% | [5]; [8] 99% | [5]; at 50.0 µM 99.2% | [6]; [8] 99% | [6]; at 50.0 µM 98.7%

CC(C)=NOc1ccc([N+](=O)[O-])cc1[N+](=O)[O-]
active: [1]; [8] 87% | [1]; at 50.0 µM 89.9% | [2]; [8] 81% | [3]; [8] 84% | [5]; [8] 81% | [6]; [8] 93% | [6]; at 50.0 µM 71.3%
inactive: [1]; [7] 19% | [2]; [7] 11% | [2]; at 50.0 µM 53% | [3]; [7] 17% | [3]; at 50.0 µM 54.1% | [4]; [7] 2% | [4]; [8] 48% | [4]; at 50.0 µM 30.5% | [5]; [7] 4% | [5]; at 50.0 µM 55.3% | [6]; [7] 5%

CN1C/C(=C\c2ccccc2)C(=O)/C(=C/c2ccccc2)C1
active: [1]; [8] 99% | [2]; [8] 100% | [3]; [8] 99% | [4]; [8] 98% | [5]; [8] 99% | [6]; [8] 99%
inactive: [1]; [7] 13% | [1]; at 50.0 µM 54.5% | [2]; [7] 16% | [2]; at 50.0 µM 10.2% | [3]; [7] 19% | [3]; at 50.0 µM 19% | [4]; [7] 14% | [4]; at 50.0 µM 52.5% | [5]; [7] 10% | [5]; at 50.0 µM 14.6% | [6]; [7] 11% | [6]; at 50.0 µM 21.4%

CCCCCCCCCCCCCCCCCCSSCCCCCCCCCCCCCCCCCC
inactive: [1]; [7] 1% | [1]; [8] -3% | [1]; at 50.0 µM 36.1% | [2]; [7] 1% | [2]; [8] 4% | [2]; at 50.0 µM 14.9% | [3]; [7] -3% | [3]; [8] -3% | [3]; at 50.0 µM -0.8% | [4]; [7] -4% | [4]; [8] 4% | [5]; [7] 2% | [5]; [8] 1% | [5]; at 50.0 µM 15.6% | [6]; [7] -3% | [6]; [8] -7% | [6]; at 50.0 µM -16.1%
active: [4]; at 50.0 µM 80.9%

Nc1nnc2nc(CC(=O)c3ccccc3)/c(=C/C(=O)c3ccccc3)n12
inactive: [1]; [7] -21% | [1]; [8] -10% | [1]; at 50.0 µM -14.1% | [2]; [7] -11% | [2]; [8] -20% | [2]; at 50.0 µM 9.4% | [3]; [7] -23% | [3]; [8] -6% | [3]; at 50.0 µM 1.05% | [4]; [7] -17% | [4]; [8] -16% | [4]; at 50.0 µM 28.6% | [5]; [7] 5% | [5]; [8] -5% | [5]; at 50.0 µM -4.95% | [6]; [7] -21% | [6]; [8] -9% | [6]; at 50.0 µM -0.3%
